Compound activity (PubChem)
Shown are actives, neighbours in structure and some others; about 15% of the full set was active somewhere.
ALOX12 inh = blocks human arachidonate 12S-lipoxygenase; purified 12hLO, xylenol orange hydroperoxide absorbance; Potency, µM (top dose mostly 108 µM), for inactives: at the top dose activity change, negative = inhibition, actives largely listed as inhibitors; 580,000 compounds, 1.1% hits; AID 1671190
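Purified human 12hLO (150 nM final) in 25 mM Hepes, 0.01% Triton X-100, pH 7.0 was preincubated 15 min at room temperature with compound. Then 40 uM arachidonic acid was added, 30 min. Hydroperoxide was read by Fe-XO absorbance ratio 573/405 nm.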
Gal4-VP16 FLuc = Gal4-VP16 reporter inhibition counter-screen | Drosophila S2 Gal4-VP16 UAS-luciferase, luminescence, 20 h | 310,000 compounds, 3.5% hits | AID 2546 | Potency, µM (top dose mostly 53.6 µM), for the others: at the top dose activity, negative = inhibition, most hits filed as inhibitors;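 note: Gal4-VP16 expression switched on by copper sulfate through the metallothionein promoter; nearly all actives have a fitted effect of over 50% in size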
TDP1 cell noCPT = qHTS for Inhibitors of human tyrosyl-DNA phosphodiesterase 1 (TDP1): qHTS in cells in absence of CPT; DT40 Tdp1-/- hTDP1 cells, no CPT, ATP luminescence, 48 h; Potency, µM (doses to about 46.2 µM), for the others: at the top dose activity change, negative = growth inhibition, most hits filed as inhibitors; 420,000 compounds, 15% hits; note: nearly all actives have a fitted effect of over 55% in size
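Compound effects on proliferation are scored in DT40 Tdp1-/-;hTDP1 cells in the absence of CPT. ATP levels (CellTiter-Glo luminescence) are recorded after a ≥48 hr, 37 °C incubation.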
DT40 TDP1 CPT = DT40-hTDP1 cell growth loss with CPT. Potency, µM (series often up to 46.2 µM), inactives show top-dose activity change, negative = growth inhibition, usual class: inhibitors. chicken DT40 Tdp1-/-;hTDP1 cells + 20 nM CPT, ATP luminescence, 48 h. 420,000 compounds, 12% hits; note: nearly all actives have a fitted effect of over 55% in size
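Cell growth measured by CellTiter-Glo luminescence after a minimum 48 h, 37 C compound exposure with 20 nM CPT in Tdp1-knockout DT40 cells stably expressing hTDP1, seeded 400/well; qHTS titration format.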
RORgamma inh = inhibitors of mouse ROR gamma transcriptional activity. P51450. AID 2551. Drosophila S2 Gal4-RORgamma UAS-luciferase reporter, 20 h. 310,000 compounds, 5.4% hits. Potency, µM (top dose mostly 53.6 µM), for inactives: at the top dose activity change, negative = inhibition, most hits filed as inhibitors; note: nearly all actives have a fitted effect of over 60% in size
Target sequence (P51450 whole entry, looked up, the tested form may be a part): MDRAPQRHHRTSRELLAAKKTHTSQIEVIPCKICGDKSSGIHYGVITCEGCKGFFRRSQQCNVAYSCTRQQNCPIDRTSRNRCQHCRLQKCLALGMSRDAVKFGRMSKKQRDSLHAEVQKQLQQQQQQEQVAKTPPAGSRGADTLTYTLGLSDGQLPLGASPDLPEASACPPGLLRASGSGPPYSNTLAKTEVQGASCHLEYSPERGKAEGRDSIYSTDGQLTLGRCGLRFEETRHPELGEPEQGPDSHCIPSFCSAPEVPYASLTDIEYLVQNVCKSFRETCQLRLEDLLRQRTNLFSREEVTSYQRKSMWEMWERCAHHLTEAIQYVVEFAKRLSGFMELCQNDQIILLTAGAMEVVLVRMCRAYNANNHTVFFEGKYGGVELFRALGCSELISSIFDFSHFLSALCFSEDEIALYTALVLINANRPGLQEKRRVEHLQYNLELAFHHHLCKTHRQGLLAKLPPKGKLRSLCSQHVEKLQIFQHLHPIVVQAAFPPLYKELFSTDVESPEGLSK
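A Gal4/UAS one-hybrid system in insect cells: metallothionein-promoter Gal4–ROR gamma fusion plus Photinus luciferase reporter. Copper sulfate 700 uM final, 20 hr ambient incubation, luminescent detection after 10 min with reagent.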
ELG1 repair inh = blocks ELG1-dependent DNA repair in HEK293T cells. HEK293T ELG1-luciferase reporter, luminescence, 16 h; DNA damage induced by 5-fluorouridine. Potency, µM (doses to about 46.1 µM), for inactives: top-dose activity change, negative = inhibition, most hits filed as inhibitors. 330,000 compounds, 2.3% hits; note: nearly all actives have a fitted effect of over 55% in size
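Cells (2,000 per well) received 5-fluorouridine plus test compound or DMSO and were incubated 16 hr at 37 °C, 5% CO2. Luciferase activity was read by luminescence 30 min after ONE-Glo addition; signal suppression marked inhibition of damage-induced ELG1 function.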
Starred values were filed as active, the others as inactive; ? = inconclusive; nt = no result given; [ ] = remark or other dose. Calls come from the whole dose curve; as a rule, active = well fitted curve in the direction sought with a large enough effect; inconclusive = small, poorly fitted or top-dose-only effect, or another doubt; inactive = no such curve, though single readings can be large; an effect the other way counts as inactive or inconclusive. % is set by controls: 0 for no effect and ±100 for the full control effect; potency is the fitted concentration of half-maximal effect.

SMILES	ALOX12 inh	Gal4-VP16 FLuc	TDP1 cell noCPT	DT40 TDP1 CPT	RORgamma inh	ELG1 repair inh
CS(=O)(=O)c1ccc(OCC2(CNS(=O)(=O)c3ccc(Cl)cc3)C[C@@H](O)[C@@H](O)C2)cc1 (some centres not stated)	79.4µM*	nt	nt	nt	nt	nt
Cc1ccc(-c2noc(-c3cc(-c4ccc(F)cc4)n[nH]3)n2)cc1	-12.6%	nt	?	-12.2%	nt	nt
CN(Cc1cccnc1)Cc1nc(CC(N)=O)nn1-c1ccc2c(c1)CCC2	1.6%	nt	nt	nt	nt	nt
O=C(c1csc(-c2ccsc2)n1)N1CCCC1c1ccc2c(c1)OCCCO2 (configuration not stated)	8.0%	nt	nt	nt	nt	nt
Cc1ccc(-n2c(SCC(=O)Nc3ccc(C(N)=O)cc3)nc3ccccc3c2=O)cc1	74.0%	nt	nt	nt	nt	nt
Cc1ccc(NC2(c3nnnn3-c3c(C)cccc3C)CCCC2)cc1	-60.8%	nt	nt	nt	nt	nt
Cc1ccc(-n2sc3ccccc3c2=O)cc1S(=O)(=O)N1CCCCC1	0.0891µM*	nt	2.91µM*	2.31µM*	-0.3%[0.365 µM]	-2.6%
CCOc1ccc(C(=O)c2ccc(OCC)c(N)c2)cc1N	8.2%	-2.0%	29.1µM*	?	0.2%	?
CCOc1ccc(NC(=O)Cn2nnc(-c3ccccc3NC(=O)c3cccs3)n2)cc1	32.2%	3.1%	?	?	1.1%	-14.5%
O=C(CN1C(=O)NC(c2ccc(Cl)cc2)C2=C1COC2=O)Nc1ccc(Br)cc1F (configuration not stated)	4.47µM*	nt	nt	nt	nt	nt
CC(C)(C)Cc1c(-c2ccccc2)nc2ccc(Br)cn12	?	nt	23.1µM*	?	nt	nt
CSc1ccc(/C=N/NC(=O)c2cccc(O)c2)cc1	0.0%	2.24µM*	?	?	-39.6%	?
CN(C)S(=O)(=O)N1CCC(Oc2ccc(C(=O)N3C[C@H]4CC[C@H]3C4)cc2)CC1	0.0%	?	20.6µM*	11.6µM*	97.8%	13µM*
O=C(c1ccoc1)N1C[C@H]2OC(=O)N(CCCN3CCOCC3)[C@H]2C1	-1.1%	nt	nt	nt	nt	nt
O=C(COc1ccc(F)cc1)N1CCC2(CC1)NC(=O)N(c1ccccc1Cl)N2	1.41µM*	nt	nt	nt	nt	nt
CONC(=O)CSCC(=O)Nc1cccc(C)c1	-35.1%	nt	nt	nt	nt	nt
Cc1cccc(NC(=O)c2nc[nH]c2C(=O)NCCCCNC(=O)c2[nH]cnc2C(=O)Nc2cccc(C)c2)c1	4.8%	nt	20.6µM*	14.6µM*	nt	5.17µM*
C#Cc1cccc(Nc2nc(NC(C)C)nc3ccsc23)c1	?	nt	20.6µM*	?	nt	nt
CC(=O)Nc1ccc(NS(=O)(=O)c2cc(-c3n[nH]c(=O)c4ccccc34)ccc2C)cc1	4.4%	-1.8%	-8.9%	0.4%	1.4%	-8.6%
Oc1ccc(C[C@H]2CNCCN2CCc2cc(C(F)(F)F)cc(C(F)(F)F)c2)cc1	?	nt	?	10.3µM*	nt	11.5%
CSc1ccc(/C=C2\CS(=O)(=O)c3c(F)cccc3C2=O)cc1	-19.0%	nt	nt	nt	nt	nt
CC(=O)NCc1ccc(S(=O)(=O)N2CCCN(C)CC2)cc1	0.0%	0.1%	23.1µM*	?	3.7%	6.5%
COc1cc(OC)cc(C(=O)OCC(=O)Nc2cccc(S(=O)(=O)NC3=NCCCCC3)c2)c1	5.8%	nt	20.6µM*	?	nt	?
O=C(N/N=C(\c1ccccc1)c1ccccn1)c1cccc([N+](=O)[O-])c1	nt	-13.4%	1.03µM*	1.16µM*	0.447µM*	?
Cc1c(C(=O)N2CCOCC2)sc(NC(=O)c2ccccc2F)c1C#N	?	-8.0%	-11.2%	-5.9%	5.1%	9.0%
SMILES	ALOX12 inh	Gal4-VP16 FLuc	TDP1 cell noCPT	DT40 TDP1 CPT	RORgamma inh	ELG1 repair inh
COc1ccccc1OCCN1CSC(=S)N(C)C1	-22.0%	?	1.84µM*	1.16µM*	?	?
CCc1ccc(C(=O)N2CCN(c3ccc(NC(=O)c4cccnc4)cc3)CC2)cc1	0.0%	3.2%	-17.5%	?	22.2%	23.1µM*
CCOc1ccc2nc(N3CCC(C(=O)N4CCN(C5CCCCC5)CC4)CC3)sc2c1	10.4%[57.4 µM]	-20.5%	?	8.2µM*	10.3%	?
CCOc1ccccc1NC(=O)CSc1ncnc2ccccc12	11.5%	nt	nt	nt	nt	nt
O=[N+]([O-])c1cccc(/C=N/Nc2cc(Cl)nc(-c3ccccc3)n2)c1	-15.7%	-6.1%	20.6µM*	?	-2.3%	?
Cc1ccccc1CNC(=O)C1CCCN(c2nnc(C)c3c(C)n(-c4ccccc4)nc23)C1 (configuration not stated)	0.0%	?	18.4µM*	23.1µM*	-16.6%	?
Cc1ccc(NC(=O)c2cc(S(=O)(=O)N(C)C3CCCCC3)ccc2F)cc1C	4.0%	nt	18.4µM*	18.4µM*	nt	nt
Cc1ccc2nc(NC(=S)NC(=O)c3cccs3)sc2c1	-2.5%	3.16µM*	?	?	1.12µM*	?
CCOc1cccc(CNC(=O)c2c(OC)cc(=O)n3c2CCCC3)c1	32.0%	nt	nt	nt	nt	nt
CCN(C[C@H]1N[C@@](CC)(C(=O)OC)[C@H]2C(=O)N(Cc3ccccc3)C(=O)[C@@H]12)S(=O)(=O)c1ccc(F)cc1	-1.6%	nt	20.6µM*	?	nt	?
C/C(=N\NC(=O)c1c(Br)c(C)nn1C)c1cccc(NC(=O)c2ccccc2C)c1	12.5%	21.4%	?	?	22.6%	?
O=C1COc2ccc(N3C(=O)C=CC3=O)cc2N1	nt	10µM*	nt	nt	6.31µM*	18.8%
CCN1CCN(c2ccc(S(=O)(=O)N3CCCCC3)cc2NC(=O)CCNC(C)=O)CC1	8.2%	nt	3.1%	-6.1%	nt	nt
CCOc1ccc(-c2c(C(=O)N/N=C/c3ccc(C)o3)nnn2-c2nonc2N)cc1	18.9%	10µM*	-2.2%	-1.7%	5.62µM*	0.0%
Cc1ccsc1C1NC(=O)c2ccccc2N1 (configuration not stated)	?	9.6%	?	?	27.3%	8.6%
CC1CCCN(c2nc3c(c(=O)n(C)c(=O)n3C)n2CC(=O)O)C1 (configuration not stated)	-8.8%	nt	nt	nt	nt	nt
CCOc1ccc(-n2c(=S)sc3c(=O)[nH]c(SCC(=O)C(C)(C)C)nc32)cc1	-27.0%	-27.8%	18.4µM*	25.9µM*	43.4%	14.6µM*
CCOc1ccc(-n2c(=S)sc3c(=O)[nH]c(SCC(=O)NCc4ccco4)nc32)cc1	?	-11.8%	-5.6%	0.2%	-3.5%	-2.3%
